Experimental data reported in PubChem BioAssay (Tox21).
Several values for one entry are separate records, joined by “and”; a condition that tells them apart may be missing. Equal values may be shown once. Inconclusive results are not listed. Entries that show only a call come without a potency. A structure can be active in one record and inactive in another. Activity calls are given as the source filed them. Unless noted, calls follow the shape of the dose curve; as a rule, active = well fitted curve in the direction sought with a large enough effect in the repeat runs; inconclusive = weak or mixed curves; inactive = no such curve, though single readings can be large; an effect the other way counts as inactive or inconclusive.

Legend:
[1] = qHTS assay to identify aromatase inhibitors - cell viability counter screen (AID 743084);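 also: cells stimulated with testosterone during compound exposure; nearly all actives have a fitted effect of over 55% in size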; also: potency is read from the fitted curve at half-maximal effect
[2] = molecular target: Aryl hydrocarbon receptor (Homo sapiens) (UniProt P35869); experiment: qHTS assay to identify small molecule that activate the aryl hydrocarbon receptor (AhR) signaling pathway (AID 743085); also: nearly all actives have a fitted effect of over 15% in size; also: potency is read from the fitted curve at half-maximal effect;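 as to activation: HG2L7.5c1 human HepG2 liver cells with stably integrated DRE-driven firefly reporter; series mostly up to about 70 µM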
Procedure, shortened: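 Compounds were tested in HepG2 hepatocellular carcinoma cells harbouring a stably integrated luciferase gene under control of 20 DREs. Increased reporter signal after 24 h treatment at 37C was taken as AhR activation.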

[3] = molecular target: Peroxisome proliferator-activated receptor gamma (Homo sapiens) (UniProt P37231); experiment: qHTS assay to identify small molecule agonists of the peroxisome proliferator-activated receptor gamma (PPARg) signaling pathway (AID 743094; active = well fitted activation curve with a large enough effect in the signal ratio in the repeat runs, not every such curve was filed as active; the % refers to the signal ratio; also: potency is read from the fitted curve at half-maximal effect)
Procedure, shortened: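 Agonist activity was taken from a beta-lactamase reporter (FRET substrate, 1 h at room temperature) in HEK293H cells carrying a PPARg UAS-bla construct. Compounds in DMSO were incubated 17 h at 37C after a 5 h cell pre-incubation.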

[4] = qHTS assay to identify small molecule antagonists of the peroxisome proliferator-activated receptor gamma (PPARg) signaling pathway - cell viability counter screen (AID 743194); details: Potency: co-treated with 50 nM rosiglitazone unless noted; also: nearly all actives have a fitted effect of over 55% in size
Procedure, shortened: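 PPARg-UAS-bla HEK293H cells were plated, rested 5 h at 37 C, then treated with compounds plus rosiglitazone (50 nM final) for 17 h at 37 C; viability was then read by CellTiter-Glo luminescence after 30 min at room temperature.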

[5] = qHTS assay for small molecule agonists of the antioxidant response element (ARE) signaling pathway - cell viability counter screen (AID 743203; calls by dose curve; also: nearly all actives have a fitted effect of over 55% in size; also: potency is read from the fitted curve at half-maximal effect)
Procedure, shortened: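 Viability counter screen: CellTiter-Glo luminescence, read after 30 min at room temperature, in ARE-bla HepG2 wells. Compound exposure lasted 16 h at 37C/5% CO2, following a 5 h pre-incubation of the cells after plating.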

[6] = qHTS assay for small molecule activators of the heat shock response signaling pathway - cell viability counter screen (AID 743209); also: nearly all actives have a fitted effect of over 50% in size; also: potency is read from the fitted curve at half-maximal effect
Procedure, shortened: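 Cytotoxicity counter screen run in the same wells as the heat-shock bla reporter assay: HeLa HSE-bla cells, 5 h compound exposure at 37 C, viability read by CellTiter-Glo luminescence.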

[7] = qHTS assay to identify small molecule that activate the aryl hydrocarbon receptor (AhR) signaling pathway - cell viability counter screen (AID 743086);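 also: HepG2 liver cells carrying the AhR DRE luciferase reporter; series mostly up to about 70 µM; nearly all actives have a fitted effect of over 45% in size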
Procedure, shortened: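 HepG2-AhR-luc (HG2L7.5c1) cells, 4000/well, were preincubated 5 h at 37C, exposed to compound in qHTS format for 24 hr at 37C, then given CellTiter-Fluor for 30 min; viability was read as fluorescence in the reporter wells.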

[8] = qHTS assay for small molecule agonists of the antioxidant response element (ARE) signaling pathway (AID 743202; active = well fitted activation curve with a large enough effect in the signal ratio in the repeat runs, not every such curve was filed as active; the % refers to the signal ratio)
Procedure, shortened: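 Following a 16 h, 37 C exposure of reporter HepG2 cells (ARE-driven beta-lactamase, 2,000 cells/well) to compounds, FRET substrate was applied for 2 h at room temperature and fluorescence intensity recorded.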

[9] = qHTS assay for small molecule activators of the heat shock response signaling pathway (AID 743210; active = well fitted activation curve with a large enough effect in the signal ratio in the repeat runs, with a control signal flat, not every such curve was filed as active; the % refers to the signal ratio; also: potency is read from the fitted curve at half-maximal effect; as to activation: series mostly up to about 63 µM)
Procedure, shortened: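 Heat shock element–beta-lactamase HeLa reporter cells; qHTS with compounds for 5 h at 37 C; detection by FRET substrate fluorescence after 2.5 h at RT.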

[10] = molecular target: Peroxisome proliferator-activated receptor gamma (Homo sapiens) (UniProt P37231); experiment: qHTS assay to identify small molecule antagonists of the peroxisome proliferator-activated receptor gamma (PPARg) signaling pathway (AID 743191; calls by dose curve; also: series mostly up to about 63 µM; nearly all actives have a fitted effect of over 30% in size)
Procedure, shortened: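 GeneBLAzer PPARg UAS-bla HEK293H cells carrying a UAS-driven beta-lactamase reporter were plated at 3000 cells/well, preincubated 5 h at 37C, then given compound for 17 h at 37C; LiveBLAzer B/G FRET substrate was read after 1 h at room temperature.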

Peroxisome proliferator-activated receptor gamma (Homo sapiens), sequence (P37231 whole entry, looked up): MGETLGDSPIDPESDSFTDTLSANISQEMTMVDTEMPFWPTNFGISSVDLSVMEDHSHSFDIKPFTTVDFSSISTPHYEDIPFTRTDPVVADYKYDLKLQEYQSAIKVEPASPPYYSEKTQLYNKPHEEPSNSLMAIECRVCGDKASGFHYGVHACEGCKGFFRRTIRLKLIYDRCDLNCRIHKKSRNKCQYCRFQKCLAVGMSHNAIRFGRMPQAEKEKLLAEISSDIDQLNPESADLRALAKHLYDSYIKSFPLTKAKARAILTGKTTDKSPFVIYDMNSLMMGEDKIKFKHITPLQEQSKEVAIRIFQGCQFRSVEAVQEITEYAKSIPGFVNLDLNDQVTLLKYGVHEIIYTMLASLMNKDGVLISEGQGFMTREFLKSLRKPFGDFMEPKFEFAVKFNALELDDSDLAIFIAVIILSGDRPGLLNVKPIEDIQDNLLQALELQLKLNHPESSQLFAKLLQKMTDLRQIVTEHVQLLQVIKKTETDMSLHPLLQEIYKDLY
Aryl hydrocarbon receptor (Homo sapiens), sequence (P35869 whole entry, looked up): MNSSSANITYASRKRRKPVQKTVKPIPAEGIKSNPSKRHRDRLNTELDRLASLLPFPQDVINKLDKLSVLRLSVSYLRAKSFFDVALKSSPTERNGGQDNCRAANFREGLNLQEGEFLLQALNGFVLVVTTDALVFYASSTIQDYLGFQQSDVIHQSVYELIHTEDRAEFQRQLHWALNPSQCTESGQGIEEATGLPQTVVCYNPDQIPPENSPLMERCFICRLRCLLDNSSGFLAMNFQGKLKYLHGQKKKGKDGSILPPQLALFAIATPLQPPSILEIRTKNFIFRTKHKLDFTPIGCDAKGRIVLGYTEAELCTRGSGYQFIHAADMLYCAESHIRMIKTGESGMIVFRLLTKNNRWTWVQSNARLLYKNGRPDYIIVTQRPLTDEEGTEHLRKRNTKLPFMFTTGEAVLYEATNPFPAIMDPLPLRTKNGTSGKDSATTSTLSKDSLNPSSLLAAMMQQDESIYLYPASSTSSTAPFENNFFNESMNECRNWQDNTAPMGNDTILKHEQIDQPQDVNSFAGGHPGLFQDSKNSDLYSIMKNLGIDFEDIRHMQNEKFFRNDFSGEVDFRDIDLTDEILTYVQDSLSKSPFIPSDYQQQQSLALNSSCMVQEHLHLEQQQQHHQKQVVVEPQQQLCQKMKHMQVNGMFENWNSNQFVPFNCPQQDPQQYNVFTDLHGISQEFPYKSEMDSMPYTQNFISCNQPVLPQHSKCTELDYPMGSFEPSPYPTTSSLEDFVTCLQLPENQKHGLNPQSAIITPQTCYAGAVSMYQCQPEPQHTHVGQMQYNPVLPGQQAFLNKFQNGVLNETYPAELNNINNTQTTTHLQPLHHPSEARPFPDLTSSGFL

| Compound | Potency [1] | Potency [2] | Potency [3] | Potency [4] | Potency [5] | Potency [6] | Potency [7] | Potency [8] | Potency [9] | Potency [10] |
| --- | --- | --- | --- | --- | --- | --- | --- | --- | --- | --- |
| CC(C)Oc1cc(-n2nc(C(C)(C)C)oc2=O)c(Cl)cc1Cl | 27.3 µM (active) | inactive | inactive | inactive | inactive and 34.4 µM (active) | inactive | – | – | – | – |
| CC(C)N(C(=O)SCC(Cl)=C(Cl)Cl)C(C)C | – | – | – | inactive | inactive | inactive | inactive | inactive | inactive | – |
| CCOC(=S)S | – | inactive | – | inactive | inactive | 17.4 µM (active) | – | inactive | 2.24 µM (active) | – |
| Cc1cc(C)cc(C)c1 | – | – | – | inactive | inactive | inactive | inactive | inactive | inactive | – |
| CCCCOCCOP(=O)(OCCOCCCC)OCCOCCCC | inactive | – | inactive | inactive | inactive | inactive | inactive | – | inactive | inactive |
| Nc1ccc(-c2ccc(N)c(N)c2)cc1N | 54.3 µM (active) and inactive | 484 nM (active) and 3.06 µM (active) | inactive | inactive | inactive | inactive | – | – | – | – |
| O=c1oc2ccccc2c(O)c1C(CC(O)c1ccc(-c2ccc(Br)cc2)cc1)c1ccccc1 (configuration not stated) | inactive | inactive | 601 nM (active) and 1.04 µM (active) | – | inactive | 41.3 µM (active) | – | – | – | – |
| Cc1c(COC(=O)[C@@H]2[C@H](/C=C(\Cl)C(F)(F)F)C2(C)C)cccc1-c1ccccc1 | inactive | inactive | inactive | inactive | inactive | inactive | – | inactive | inactive | – |
| C=CC(=O)OCCO | – | – | – | inactive | inactive | inactive | inactive | – | inactive | – |
| CCOC(=O)C(C)OC(=O)c1cc(Oc2ccc(C(F)(F)F)cc2Cl)ccc1[N+](=O)[O-] (configuration not stated) | inactive | inactive | inactive | inactive | inactive | inactive | – | – | – | – |
| CCOCN(C(=O)CCl)c1c(C)cccc1CC | – | inactive | inactive | inactive | 14.5 µM (active) and 21.7 µM (active) | – | inactive | – | – | – |
